Compound activity deposited in PubChem BioAssay by several laboratories.
HSF1 inh: HSF1 inhibition; NIH3T3-HGL HSE-luciferase, MG132-induced, luminescence 8 h; active compounds read low; activity change, negative = inhibition, % at 7.5 µM (by protocol); 300,000 tested, 0.77% active; AID 2098;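 active = more than half of replicate wells show activity change below -50%, luminescence cut by over half; inconclusive = some wells, but at most half, below -50%; inactive = no replicate well below -50%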;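 note: luciferase reports HSF-1 transcriptional activity via heat shock element; 0% = median of DMSO wells and -100% = zero luminescence signal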
GAA850 FXN act: increases GAA850 frataxin promoter reporter activity | 360,000 tested, 0.56% active | activation, % at 6 µM | HEK293 lucGAA850 FXN promoter luciferase reporter, 24 h; percent of 10 µM SAHA response;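 active = activation above the average of all compounds screened plus 3 SD, cutoff fixed separately per campaign, cut at about 7.5% in these data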;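 note: 0% = DMSO wells and 100% = 10 µM SAHA wells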
NR0B1 inh: inhibitors of human orphan nuclear receptor DAX1 (NR0B1); HEK293 Gal4-DAX1 luciferase reporter, luminescence; inhibition, % at 6.75 µM; 340,000 tested, 0.99% active;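 active = inhibition above the mean over all tested compounds plus 3 SD, cut at about 4.2% in these data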;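 note: 0% = DAX1-transfected cells with DMSO and 100% = empty-vector control cells with DMSO; inhibition shows as a rise in luminescence from relieved DAX1 repression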
Target sequence (P51843 207-470 limits assumed): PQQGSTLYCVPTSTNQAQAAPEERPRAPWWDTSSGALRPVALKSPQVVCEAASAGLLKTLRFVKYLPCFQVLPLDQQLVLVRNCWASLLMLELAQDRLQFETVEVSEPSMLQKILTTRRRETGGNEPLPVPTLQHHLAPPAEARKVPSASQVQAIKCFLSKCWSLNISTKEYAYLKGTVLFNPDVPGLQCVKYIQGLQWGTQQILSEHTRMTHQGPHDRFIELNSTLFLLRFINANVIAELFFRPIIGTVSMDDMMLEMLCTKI
AHR activator: human AHR activation; P35869; AHR-responsive luciferase reporter cells, luminescence; activation, % at 5 µM; 320,000 tested, 2.5% active; AID 2796; in the data active = activation above about 47%;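 note: 0% = vehicle wells and 100% = reference agonist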
HSF1 activator: increases HSF-1 driven luciferase reporter signal. AID 504408. 300,000 tested, 1.7% active. activation, % at 9 µM. NIH3T3-HGL HSF-1 luciferase reporter, MG132, 8 h; 100% = twice DMSO control signal;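 active = mean replicate activation of at least 50% with a set share of replicates each reaching 50%; inconclusive = only one of those two conditions met; inactive = mean below 50% and too few replicates reaching it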;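 note: 0% = median of the neutral control wells and 100% = twice that signal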
AHR act confirm: confirmation of human aryl hydrocarbon receptor activators; shares compounds with AHR activator; human cells, AHR-responsive luciferase reporter, luminescence; activation, % at 9 µM; 2,300 tested, 87% active; AID 2845; in the data active = activation above about 49%;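 note: HepG2 hepatoma cells carrying a DRE-driven firefly luciferase reporter; 0% = vehicle wells and 100% = reference agonist wells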
PXR counter: PXR activation, counter-screen for AHR activators. AID 434939. activation, % at 11.6 µM. 2,300 tested, 88% active. shares compounds with AHR activator. cell-based PXR reporter, luciferase luminescence; in the data active = activation above about 11%;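 note: human hepatoma DPX-2 cells expressing full-length human PXR; 0% = DMSO and 100% = reference agonist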
GAA30 counter: GAA30 FXN promoter activation counter-screen. 1,900 tested, 66% active. shares compounds with GAA850 FXN act. HEK293 lucGAA30 FXN promoter luciferase, 24 h; DMSO = 0%, 5 µM ipriflavone = 100%. AID 588350. activation, % at 6 µM;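 active = mean activation above the mean of solvent-only control wells plus 3 SD, cut at about 22% in these data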;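 note: counterscreen of GAA850 promoter hits where activity marks nonselective or luminescence artifacts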
GAA850 confirm: confirmation of GAA850 frataxin (FXN) promoter activators; shares compounds with GAA850 FXN act; 1,900 tested, 86% active; HEK293 lucGAA850 FXN promoter luciferase reporter, 24 h; 100% = activation by SAHA; activation, % at 6 µM;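 active = mean activation above a set limit taken from the primary screen, cut at about 8% in these data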;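 note: 0% = DMSO wells and 100% = 10 µM SAHA wells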
Active calls of the source: *; ? = inconclusive; . = no result given. In the library only some 5.4% were active in any assay of this set; here they are far more common.

SMILES	HSF1 inh	GAA850 FXN act	NR0B1 inh	AHR activator	HSF1 activator	AHR act confirm	PXR counter	GAA30 counter	GAA850 confirm
CCC(=O)Nc1c(C(=O)Nc2ccc3c(c2)OCCO3)oc2ccccc12	9	9.8*	0	87*	13	19	30*	104*	32*
Cc1ccc(-n2ncc(Cl)c2C(=O)NC2CC2)cc1	15	8.6*	2	90*	54*	136*	21*	110*	32*
CC1CCN(CC(CS(=O)(=O)c2ccc([N+](=O)[O-])cc2)N2CCC(C)CC2)CC1 (stereo unspecified)	-6	9.7*	0	-2	-9	.	.	61*	16*
C(#Cc1ccc2c(c1)COc1c3ccccc3nn1-2)c1ccccc1	23	4	4	23	43	.	.	.	.
CCOc1ccc(C(C(=O)NCC2CCCO2)N(Cc2cccnc2)C(=O)c2snc(C(N)=O)c2N)cc1 (stereo unspecified)	-3	-1	0	.	-7	.	.	.	.
COc1cccc2sc(Nc3nnc(-c4cccs4)o3)nc12	205	7.7*	-1	106*	301*	97*	18*	37*	40*
CCS(=O)(=O)c1ncc(Cl)c(C(=O)Nc2ccc(C)cc2)n1	-98*	19*	0	23	-98	.	.	-61	1
Nc1cc(C(=O)O)ccc1Nc1ccccc1	2	2	0	-1	-3	.	.	.	.
CCOc1ccc(C(=O)NNC(=O)CCNC(=O)c2ccco2)cc1OC	-9	2	0	0	-1	.	.	.	.
O=C(/C=C/c1ccccc1)c1c[nH]c2ccccc12	54	12*	4.3*	84*	111*	93*	32*	142*	52*
OC1CCN(C(c2ccc3ncccc3c2)c2nnnn2C2CCCCC2)CC1 (stereo unspecified)	6	7.8*	0	-1	2	.	.	8	8
COc1ccc(-c2csc(NC(=O)CSc3n[nH]c(C)n3)n2)cc1	9	5	0	12	14	.	.	.	.
Cc1ccc(/C=N/Nc2ncnc3nc[nH]c23)cc1	3	17*	5.6*	115*	7	104*	84*	123*	56*
CN(C)c1nc(-c2ccccc2)nnc1C(F)(F)F	.	1	0	96*	.	114*	25*	.	.
COc1ccc(/C=C/c2nc(-c3ccccc3O)n[nH]2)cc1	-12	7.6*	2	94*	7	46	6	94*	23*
COc1ccc(OC)c2nc(-c3ccc4c(c3)OCO4)ccc12	28	9.5*	5.7*	117*	54*	125*	46*	124*	44*
Cc1cc(-c2ccc(N3CCOCC3)cc2)nc2ccccc12	26	8.0*	1	.	46	.	52*	130*	50*
Cc1ccc(-n2nc3ccc(NC(=O)C(C)C)cc3n2)cc1	4	7.9*	2	40	30	.	.	106*	38*
Cc1ccc(-c2nc(Nc3ccccc3)n[nH]2)cc1	.	7.7*	2	122*	.	111*	8	112*	38*
CCCC1=NCCn2cccc21	-4	-1	1	0	-2	.	.	.	.
Nc1cc2c(cc1Cl)-c1ccc([N+](=O)[O-])cc1C2=NO	.	9.5*	-2	.	.	.	.	75*	40*
O=C(Nc1ccc(Cl)cc1C(F)(F)F)c1ccc(Cl)cc1	-1	3	0	0	16	.	.	.	.
Fc1cccc(/C=N/Nc2ncnc3nc[nH]c23)c1	16	10*	0	105*	25	78*	33*	113*	49*
N/C(=N\OC(=O)c1ccco1)c1ccc(Br)cc1	25	0	2	1	21	.	.	.	.
COc1ccc(-c2cc(-c3ccccc3)n[nH]2)c(O)c1	28	8.2*	2	125*	45	73*	17*	121*	38*
SMILES	HSF1 inh	GAA850 FXN act	NR0B1 inh	AHR activator	HSF1 activator	AHR act confirm	PXR counter	GAA30 counter	GAA850 confirm
CC(=O)N1NC(=Nc2ccccc2)SC1(C)C	4	0	-2	2	-4	.	.	.	.
Cc1[nH]c2ccccc2c1/C=C/c1nc2ccccc2c(=O)[nH]1	30	8.2*	2	166*	80*	91*	55*	102*	38*
Cc1ccc(NC(=O)CSC2=C(C#N)C(c3ccc4c(c3)OCO4)CC(=O)N2)cc1C (stereo unspecified)	18	2	0	16	14	.	.	.	.
Fc1ccccc1/C=N/Nc1ncnc2nc[nH]c12	2	11*	2	130*	-14	83*	40*	98*	47*
CC(C)Oc1ccc(Cl)cc1Nc1nc(NCCO)nc(N2CCCC2)n1	15	7	-1	30	8	.	.	.	.
O=C(Cn1cnc2ccccc21)Nc1cccc(S(=O)(=O)N2CCCC2)c1	.	-1	-2	-4	.	.	.	.	.
O=C(COC(=O)c1ccco1)Nc1cccc(S(=O)(=O)N2CCOCC2)c1	.	0	0	.	.	.	.	.	.
O=C(NC1(C(F)(F)F)N=C2SCCN2C1=O)c1ccccc1F (stereo unspecified)	2	3	.	0	3	.	.	.	.
Cc1ccc2c(c1)S(=O)(=O)c1ccc3ccccc3c1N2	.	0	0	.	.	.	.	.	.
CNC(=O)C1CC(=O)N(c2ccc(OCC(=O)Nc3ccc(OC)cc3)cc2)C1 (stereo unspecified)	.	-2	0	-2	.	.	.	.	.
CCOC(=O)c1[nH]c2ccccc2c1NC(=O)c1ccco1	-2	-2	1	40	10	.	.	.	.
CCC(C)Oc1cc(-c2ccnc(Nc3cccc(Cl)c3)n2)ccn1 (stereo unspecified)	-17	22*	-1	114*	-29	72*	31*	40*	82*
CC(Sc1nnc(CN2CCCC2)n1Cc1ccccc1)C(=O)Nc1ccc(F)c(F)c1F (stereo unspecified)	.	1	0	.	.	.	.	.	.
c1cncc(CNc2cccc(-c3nc4ccccc4[nH]3)c2)c1	11	8.5*	-1	167*	36	112*	137*	89*	28*
CNc1oc(/C=C/c2ccccc2)nc1C#N	-4	8.3*	1	136*	-2	112*	18*	133*	40*
Nc1nonc1-n1nnc(C(=O)N/N=C/c2ccc(Br)cc2)c1CSC1=NCCS1	7	-1	-2	-2	11	.	.	.	.
Cc1ccc(OCc2cc(C(=O)NCCc3cccnc3)no2)cc1C	17	3	0	12	26	.	.	.	.
